Test results as given in PubChem BioAssay AID1159580 (chemical genetic matrix, 2015).
Several values for one entry are separate records, joined by “and”; a condition that tells them apart may be missing. Equal values may be shown once. Out of some 5,500 compounds screened, about 2,000 (36%) were called active. About 18% were inconclusive and are not listed. Cut-off read from the data, not from the text of the source: active = normalized growth mostly below about 0.91 (no sharp cut-off); inconclusive = no clear call, values can overlap the other calls; inactive = mostly above about 0.92. The list shows a part of the results.

Assay: chemical genetic growth profiling, strain panel (AID 1159580);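 note: tested at 20 µM; growth read once vehicle control cultures reached saturation at 30 °C; 1 = growth at the plate median or of vehicle wells; lower values mean less growth of the strain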
Settings: S. cerevisiae deletion strains, growth OD

Measured: normalized growth

CN(C)CCOC(c1ccc(Cl)cc1)c1ccccn1 (centres undefined)
inactive: locus YAL021C, strain ccr4, hits give low values 1.04 | locus YAL026C, strain drs2, hits give low values 1.05 | locus YAL030W, strain snc1, hits give low values 1.03 | locus YBL061C, strain skt5, hits give low values 1.04 | locus YBR009C, strain hhf1, hits give low values 1.02 | locus YBR021W, strain FUR4, hits give low values 0.966 | locus YBR023C, strain chs3, hits give low values 1.03 | locus YBR171W, strain sec66, hits give low values 1.02 | locus YBR229C, strain ROT2, hits give low values 1 | locus YBR231C, strain swc5, hits give low values 1.01 | locus YBR279W, strain paf1, hits give low values 1.02 | locus YCL011C, strain gbp2, hits give low values 1.01 | locus YCL016C, strain dcc1, hits give low values 1.01 | locus YCL029C, strain bik1, hits give low values 0.999 | locus YCL069W, strain vba3, hits give low values 1.02 | locus YCR088W, strain abp1, hits give low values 1.01 | locus YDL005C, strain med2, hits give low values 1.03 | locus YDL035C, strain GPR1, hits give low values 0.978 | locus YDL040C, strain nat1, hits give low values 1.02 | locus YDL074C, strain BRE1, hits give low values 1.03 | locus YDL101C, strain DUN1, hits give low values 1.04 | locus YDL185W, strain tfp1, hits give low values 1 | locus YDL192W, strain arf1, hits give low values 1.01 | locus YDR001C, strain nth1, hits give low values 1.02 | locus YDR069C, strain doa4, hits give low values 1.03 | locus YDR101C, strain arx1, hits give low values 1.01 | locus YDR137W, strain rgp1, hits give low values 1.01 | locus YDR159W, strain sac3, hits give low values 1.02 | locus YDR162C, strain NBP2, hits give low values 0.975 | locus YDR195W, strain ref2 1.02 | locus YDR297W, strain sur2, hits give low values 1.03 | locus YDR318W, strain mcm21, hits give low values 0.998 | locus YDR334W, strain swr1, hits give low values 1.01 | locus YDR335W, strain msn5, hits give low values 1.03 | locus YDR388W, hits give low values 1.01 | locus YDR392W, strain spt3, hits give low values 1.01 | locus YDR502C, strain sam2, hits give low values 1.03 | locus YEL003W, strain gim4, hits give low values 1.01 | locus YEL037C, strain rad23, hits give low values 1.02 | locus YEL061C, strain CIN8 (second series), hits give low values 1.02 | locus YEL061C, strain CIN8, hits give low values 1.01 | locus YER015W, strain faa2, hits give low values 1.04 | locus YER016W, strain bim1, hits give low values 0.997 | locus YER110C, hits give low values 1.02 | locus YER111C, strain swi4, hits give low values 1.03 | locus YER155C, strain BEM2 (second series), hits give low values 1.02 | locus YER155C, strain BEM2, hits give low values 1.02 | locus YER167W, strain BCK2, hits give low values 0.99 | locus YFR010W, strain ubp6, hits give low values 1.03 | locus YGL078C, strain dbp3, hits give low values 0.998 | locus YGL086W, strain mad1, hits give low values 1.01 | locus YGL167C, strain pmr1, hits give low values 1.01 | locus YGL173C, strain kem1, hits give low values 1.02 | locus YGL227W, strain vid30, hits give low values 1.03 | locus YGL240W, strain doc1, hits give low values 1.04 | locus YGL248W, strain PDE1, hits give low values 1.04 | locus YGL253W, strain hxk2, hits give low values 1.03 | locus YGR078C, strain PAC10, hits give low values 1.02 | locus YGR135W, strain pre9, hits give low values 1 | locus YGR229C, strain SMI1, hits give low values 0.983 | locus YGR252W, strain gcn5, hits give low values 0.947 | locus YHR013C, strain ard1, hits give low values 1.01 | locus YHR027C, strain rpn1, hits give low values 1.02 | locus YHR030C, strain SLT2, hits give low values 1 and 1.02 | locus YHR079C, strain IRE1 (second series), hits give low values 1.01 | locus YHR079C, strain IRE1, hits give low values 1 | locus YHR094C, strain hxt1, hits give low values 1.01 | locus YHR129C, strain ARP1, hits give low values 1.01 | locus YHR142W, strain chs7, hits give low values 1.02 | locus YHR200W, strain rpn10, hits give low values 1.01 | locus YIL066C, strain RNR3, hits give low values 0.957 | locus YIL073C, strain SPO22, hits give low values 1 | locus YIL125W, strain kgd1, hits give low values 0.995 | locus YIR030C, strain dcg1, hits give low values 1.03 | locus YJL092W, strain hpr5, hits give low values 1.02 | locus YJL095W, strain BCK1 (second series), hits give low values 1.01 | locus YJL095W, strain BCK1, hits give low values 1.07 and 1 | locus YJL115W, strain asf1, hits give low values 1.02 | locus YJL129C, strain trk1, hits give low values 1.05 | locus YJL134W, strain LCB3, hits give low values 1.01 | locus YJL154C, strain vps35, hits give low values 1.02 | locus YJL164C, strain tpk1, hits give low values 1 | locus YJL166W, strain qcr8, hits give low values 1.03 | locus YJL168C, strain set2, hits give low values 1.02 | locus YJL187C, strain SWE1 (second series), hits give low values 1.04 | locus YJL187C, strain SWE1, hits give low values 1.01 | locus YJR043C, strain POL32, hits give low values 0.968 | locus YJR066W, strain TOR1, hits give low values 0.981 | locus YJR075W, strain HOC1, hits give low values 1.03 | locus YKL009W, strain mrt4, hits give low values 1.02 | locus YKL068W, hits give low values 0.997 | locus YKL085W, strain MDH1 (second series), hits give low values 0.989 | locus YKL085W, strain MDH1, hits give low values 0.989 | locus YKL160W, strain elf1, hits give low values 1.02 | locus YKL190W, strain CNB1, hits give low values 1 | locus YKR001C, strain vps1, hits give low values 1 | locus YKR026C, strain gcn3, hits give low values 1.03 | locus YKR091W, strain srl3, hits give low values 1.02 | locus YLL001W, strain dnm1, hits give low values 1.03 | locus YLL026W, hits give low values 1.03 | locus YLL041C, strain sdh2, hits give low values 1.02 | locus YLR027C, strain aat2, hits give low values 1.03 | locus YLR039C, strain RIC1, hits give low values 1.02 | locus YLR058C, strain SHM2, hits give low values 1.01 | locus YLR102C, strain apc9, hits give low values 1.01 | locus YLR113W, strain HOG1, hits give low values 0.987 | locus YLR221C, strain rsa3, hits give low values 1.01 | locus YLR258W, strain gsy2, hits give low values 1.01 | locus YLR262C, strain YPT6 (second series), hits give low values 1.04 | locus YLR262C, strain YPT6, hits give low values 1.05 | locus YLR268W, strain sec22, hits give low values 1 | locus YLR320W, strain mms22, hits give low values 1 | locus YLR330W, strain CHS5, hits give low values 1.01 | locus YLR342W, strain FKS1 (second series), hits give low values 0.95 | locus YLR342W, strain FKS1, hits give low values 1.04 | locus YLR357W, strain rsc2, hits give low values 1.06 | locus YLR370C, strain arc18, hits give low values 1.01 | locus YLR371W, strain rom2, hits give low values 1 | locus YLR384C, strain iki3, hits give low values 1.03 | locus YLR418C, strain cdc73, hits give low values 1.07 | locus YML016C, strain PPZ1, hits give low values 1.01 | locus YML032C, strain rad52, hits give low values 0.998 | locus YML120C, strain ndi1, hits give low values 1.02 | locus YML124C, strain tub3, hits give low values 1 | locus YMR058W, strain fet3, hits give low values 1.03 | locus YMR078C, strain ctf18, hits give low values 1.01 | locus YMR125W, strain sto1, hits give low values 1.01 | locus YMR129W, hits give low values 1.03 | locus YMR205C, strain PFK2, hits give low values 1.03 | locus YMR223W, strain ubp8, hits give low values 0.998 | locus YMR231W, strain pep5, hits give low values 1.03 | locus YMR307W, strain GAS1, hits give low values 0.976 | locus YNL067W, strain RPL9B, hits give low values 1.06 | locus YNL071W, strain lat1, hits give low values 1.01 | locus YNL183C, strain NPR1, hits give low values 0.941 | locus YNL209W, strain ssb2, hits give low values 1.02 | locus YNL233W, strain BNI4, hits give low values 1.04 | locus YNL248C, strain rpa49, hits give low values 1.04 | locus YNL250W, strain rad50, hits give low values 1.02 | locus YNL271C, strain bni1, hits give low values 1.03 | locus YNL298W, strain CLA4, hits give low values 0.994 | locus YNL307C, strain MCK1, hits give low values 1.01 | locus YNL322C, strain KRE1 (second series), hits give low values 1.03 | locus YNL322C, strain KRE1, hits give low values 1.01 | locus YNR049C, strain mso1, hits give low values 1.02 | locus YNR052C, strain pop2, hits give low values 1.01 | locus YOL012C, strain htz1 0.873 | locus YOL147C, strain pex11, hits give low values 1.01 | locus YOR001W, strain rrp6, hits give low values 1.04 | locus YOR061W, strain CKA2, hits give low values 1.01 | locus YOR069W, strain VPS5, hits give low values 1.01 | locus YOR070C, strain gyp1, hits give low values 1.01 | locus YOR080W, strain dia2, hits give low values 1.02 | locus YOR083W, strain WHI5, hits give low values 1.03 | locus YOR106W, strain vam3, hits give low values 1.03 | locus YOR136W, strain idh2, hits give low values 1.01 | locus YOR144C, strain elg1, hits give low values 1 | locus YOR184W, strain ser1, hits give low values 0.997 | locus YOR231W, strain MKK1, hits give low values 0.996 | locus YOR265W, strain rbl2, hits give low values 1.02 | locus YOR270C, strain vph1, hits give low values 1.05 | locus YOR290C, strain snf2, hits give low values 1 | locus YOR316C, strain cot1, hits give low values 1.01 | locus YPL051W, strain arl3, hits give low values 1.03 | locus YPL055C, strain LGE1, hits give low values 0.976 | locus YPL078C, strain atp4, hits give low values 1.02 | locus YPL106C, strain sse1, hits give low values 0.993 | locus YPL240C, strain hsp82, hits give low values 1.01 | locus YPL256C, strain CLN2, hits give low values 1 | locus YPR119W, strain clb2, hits give low values 1.01 | locus YPR141C, strain kar3, hits give low values 1.01 | locus YPR163C, strain tif3, hits give low values 1 | locus YPR167C, strain met16, hits give low values 1 | strain wtn01, hits give low values 0.995
